In the library only some 3.6% were active in any assay of this set; here they are far more common.
KKLEB cytotox: counter-screen for CF NF-kB inhibitors: cytotoxicity. KKLEB CF airway cells viability, ATPlite luminescence, overnight; stronger effect = lower value; cells stimulated with P. aeruginosa culture filtrate. activity change (cytotoxicity), % at 5 µM. 360,000 tested, 0.36% active. AID 602141;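 active means corrected activity change at or below -50% at 5 µM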
CF NFkB inh: inhibitors of cystic fibrosis induced NF-kB. KKLEB NF-kB-GFP reporter, PAF-induced, GFP fluorescence overnight. inhibition, % at 5 µM. 360,000 tested, 0.86% active. AID 588850;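 active means at least 50% inhibition at 5 µM, scaled per plate between neutral and stimulator controls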;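 further: PAF is a Pseudomonas aeruginosa culture filtrate used as stimulus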
LGR2 inh: Drosophila LGR2 receptor signaling inhibition. HEK293 LGR2, CRE-luciferase, bursicon-stimulated, 4 h. inhibition, % at 9.99 µM. 380,000 tested, 0.35% active. AID 720647;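 active means drop in luminescence signal, shown as inhibition above about 50% in the replicate tests, limit read from the data, passing the limit was not always enough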;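 further: agonist challenge used bursicon conditioned medium at about half maximal strength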
Mdm2-MdmX inh: disrupts the human Mdm2-MdmX interaction; inhibition, % at 8 µM; AID 485346; SaOS-2 split-luciferase Mdm2/MdmX complementation, luminescence; 330,000 tested, 3% active; O15151+Q00987;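 active means inhibition of at least 50% at 8 µM in the primary screen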
Target sequence (O15151 whole entry, looked up): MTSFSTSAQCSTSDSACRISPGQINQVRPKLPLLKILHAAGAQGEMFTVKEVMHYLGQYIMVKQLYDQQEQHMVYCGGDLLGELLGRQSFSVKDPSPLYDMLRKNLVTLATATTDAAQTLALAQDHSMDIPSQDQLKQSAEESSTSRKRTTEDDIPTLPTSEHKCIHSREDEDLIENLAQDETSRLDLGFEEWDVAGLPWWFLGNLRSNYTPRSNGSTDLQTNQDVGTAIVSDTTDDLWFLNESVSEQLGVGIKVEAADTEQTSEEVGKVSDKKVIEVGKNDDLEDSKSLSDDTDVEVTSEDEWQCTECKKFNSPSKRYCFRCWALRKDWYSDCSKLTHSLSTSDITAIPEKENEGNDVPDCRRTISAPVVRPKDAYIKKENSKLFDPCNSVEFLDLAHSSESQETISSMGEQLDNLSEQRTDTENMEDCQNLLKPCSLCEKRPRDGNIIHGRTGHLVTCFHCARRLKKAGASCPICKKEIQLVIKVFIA
Target sequence (Q00987 whole entry, looked up): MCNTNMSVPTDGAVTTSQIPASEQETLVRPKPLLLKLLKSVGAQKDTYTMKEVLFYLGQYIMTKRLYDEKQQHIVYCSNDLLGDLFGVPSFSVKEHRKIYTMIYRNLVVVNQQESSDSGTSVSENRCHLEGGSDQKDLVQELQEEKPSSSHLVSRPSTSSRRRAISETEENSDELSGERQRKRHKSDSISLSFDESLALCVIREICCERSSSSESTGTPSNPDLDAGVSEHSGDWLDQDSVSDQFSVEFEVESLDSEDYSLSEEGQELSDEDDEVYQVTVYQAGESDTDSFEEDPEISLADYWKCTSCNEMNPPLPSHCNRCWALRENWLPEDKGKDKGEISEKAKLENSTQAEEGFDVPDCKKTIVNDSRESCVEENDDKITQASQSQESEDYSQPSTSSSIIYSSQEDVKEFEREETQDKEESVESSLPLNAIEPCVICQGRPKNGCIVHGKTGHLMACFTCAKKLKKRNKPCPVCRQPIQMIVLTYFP
HSP90 refold inh: blocks HSP90-mediated luciferase refolding in reticulocyte lysate | Rabbit reticulocyte lysate, luciferase refolding luminescence, 3 h | 290,000 tested, 0.91% active | inhibition, % at 5.6 µM;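 active means inhibition above the screen-wide mean plus 3 SD, computed separately per campaign, cut at about 16% in these data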;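 further: inhibitors lower the luminescence because luciferase stays unfolded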
Peg3 promoter: reduces Peg3 promoter-driven luciferase expression in HeLa; HeLa PEG-Prom luciferase reporter, luminescence, overnight; inhibition, % at 20 µM; 360,000 tested, 1.7% active; AID 588405;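 active means inhibition of at least 50% at 20 µM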
Each line names hits and unclear results; the compound was inactive in the other large screens; ! = not confirmed by another sample.

COC(=O)c1cc(C(=O)c2ccc(C(C)(C)C)cc2)c[nH]1	none
Cc1cc(NC(=O)C2CCCCC2)nc2c1c(=O)oc1ccccc12	Peg3 promoter 51 (no result: LGR2 inh)
O=C(Nc1ccc(Cl)cc1Cl)c1cccc(N2C(=O)C=CC2=O)c1	Peg3 promoter 108 (no result: LGR2 inh, HSP90 refold inh)
COC(=O)C1=C(C)NC(C)=C(C(=O)OC)C1c1cc2cc(C)ccc2[nH]c1=O	none (no result: LGR2 inh)
COc1cccc(-c2cnc3c(NC=O)cc(-c4ccc(O)c(OC)c4)cn23)c1	Peg3 promoter 69 (no result: Mdm2-MdmX inh, HSP90 refold inh)
N#Cc1cccc(-c2ccc(C3[C@@H]4CN(C(=O)C5CC5)C[C@H]3N4)cc2)c1 (some centres not stated)	LGR2 inh 89! (no result: KKLEB cytotox, CF NFkB inh, Mdm2-MdmX inh, HSP90 refold inh, Peg3 promoter)
CC1(C)CC(=O)C(C=Nc2ccc(C(=O)c3ccccc3)cc2N=CC2=C(O)CC(C)(C)CC2=O)=C(O)C1	KKLEB cytotox -59, CF NFkB inh 52
O=C(Nc1cccc(Cl)c1)N1C[C@H]2[C@@H](c3ccccc31)[C@H](CO)N2C(=O)c1cccnc1	none (no result: KKLEB cytotox, CF NFkB inh, Mdm2-MdmX inh, HSP90 refold inh, Peg3 promoter)
Oc1ccc(N=Nc2ccc3c(c2)OCCO3)c(O)c1	none
Cc1ccc(S(=O)(=O)Nc2ccc3c(c2)CC(=O)N([C@@H](C)CO)C[C@H](C)[C@@H](CN(C)Cc2ccc(Cl)c(Cl)c2)O3)cc1	none (no result: KKLEB cytotox, CF NFkB inh, Mdm2-MdmX inh, HSP90 refold inh, Peg3 promoter)
O=C1/C(=C/c2ccncc2)SC(=S)N1C1CCS(=O)(=O)C1 (configuration not stated)	CF NFkB inh 65 (no result: LGR2 inh)
O=C(Nc1cccc(-c2ccc(N3CCCCC3)nn2)c1)c1ccc(Br)o1	none (no result: HSP90 refold inh)
O=C(O)CSc1cc(NS(=O)(=O)c2ccc(Cl)cc2)c2ccccc2c1O	CF NFkB inh 81 (no result: Mdm2-MdmX inh)
O=C(N[C@@H]1CC[C@H](CC(=O)N2CCc3ccccc3C2)O[C@@H]1CO)C1CCOCC1	none (no result: KKLEB cytotox, CF NFkB inh, Mdm2-MdmX inh, HSP90 refold inh, Peg3 promoter)
COc1ccc2sc(-c3ccc(S(C)(=O)=O)cc3)c(C#CCO)c2c1	LGR2 inh 57 (no result: HSP90 refold inh)
Cc1cc(NC2CCCCC2)nc(NCc2ccccc2)n1	Peg3 promoter 65 (no result: LGR2 inh)
CN(C)CCCNC(=O)[C@@H]1[C@@H](CO)[C@@H]2Cn3c(ccc(-c4cccc(C(=O)N(C)C)c4)c3=O)[C@H]1N2	none (no result: KKLEB cytotox, CF NFkB inh, Mdm2-MdmX inh, HSP90 refold inh, Peg3 promoter)
COc1ccccc1-c1cc(-c2ccc(O)cc2)nc(N)c1C#N	none
O=C1NC2CCCCC2C(=O)N1OS(=O)(=O)c1ccccc1 (configuration not stated)	Peg3 promoter 51 (no result: Mdm2-MdmX inh, HSP90 refold inh)
COc1ccc2c3c(n(C)c2c1)[C@H](CO)N(C(=O)c1cccnc1)CC31CN(C(=O)c2cccnc2)C1	none (no result: KKLEB cytotox, CF NFkB inh, Mdm2-MdmX inh, HSP90 refold inh, Peg3 promoter)
O=C1c2cc(Cl)ccc2-c2c(O)cc(Cl)cc21	Peg3 promoter 75 (no result: Mdm2-MdmX inh, HSP90 refold inh)
CCOCCCNC(=O)/C(C#N)=C/c1ccc([N+](=O)[O-])o1	LGR2 inh inconclusive, Peg3 promoter 101
CC(=O)OCC(=O)[C@@]1(O)CC[C@H]2[C@@H]3CCC4=CC(=O)C=C[C@]4(C)[C@@]3(Cl)[C@@H](Cl)C[C@@]21C	CF NFkB inh 65 (no result: HSP90 refold inh)
COc1ccc(Cl)cc1NC(=O)Cn1nnc(C(=O)NCCc2ccc(OC)c(OC)c2)c1N	none
O=C(NCCN1CCN(c2ccccc2)CC1)c1ccc2c(c1)[nH]c(=S)n1c3ccccc3nc21	Peg3 promoter 50
Cc1ccc(NC2=CC(=O)C(=O)c3ccccc32)cc1	CF NFkB inh 59 (no result: LGR2 inh)
COc1cccc(C(=O)Nc2nnc(S(=O)(=O)N(C)Cc3ccccc3)s2)c1	Peg3 promoter 55
CCCNC(=O)[C@H]1[C@H](CO)[C@H]2Cn3c(ccc(C4=CCCC4)c3=O)[C@@H]1N2C(=O)C1CC1	none (no result: KKLEB cytotox, CF NFkB inh, Mdm2-MdmX inh, HSP90 refold inh, Peg3 promoter)
Cc1cc(NC2=CC(=O)C(=O)c3ccccc32)no1	CF NFkB inh 86 (no result: Mdm2-MdmX inh, HSP90 refold inh)
NS(=O)(=O)c1ccc(Oc2ccc(S(N)(=O)=O)cc2)cc1	none
Cn1c(/C=C/c2ccccc2)nc2ccccc21	LGR2 inh 80
Cc1ccc(NC(=O)Cn2c(O)c(N=NC(N)=O)c3ccccc32)cc1	none
COc1ccc(C(=O)NCCn2cc(SCC(=O)N3CCOCC3)c3ccccc32)cc1	HSP90 refold inh 47
CCOc1ccc(-c2[nH]ncc2Oc2ccccc2OCC)c(O)c1	Peg3 promoter 55
CCN(CC)CCNC(=O)c1cn(-c2ccccc2)nc1-c1cccs1	none (no result: LGR2 inh)
Cc1cccc(-c2noc(-c3ccc4c(c3)OCO4)n2)c1	LGR2 inh 66
CC(C)NC(=O)NCC[C@H]1CC[C@@H](NC(=O)Nc2ccccc2)[C@H](CO)O1	none (no result: KKLEB cytotox, CF NFkB inh, Mdm2-MdmX inh, HSP90 refold inh, Peg3 promoter)
COc1cccc(/C=C2\SC(=O)N(CCC(=O)N3CCCCC3CCO)C2=O)c1 (configuration not stated)	none
COc1ccc(-c2cc(NC=O)c3ncc(-c4ccc(OC)c(OC)c4)n3c2)cc1OC	Peg3 promoter 58 (no result: Mdm2-MdmX inh, HSP90 refold inh)
CCOc1ccc(-c2[nH]ncc2-c2ccc(Cl)cc2)c(O)c1	Peg3 promoter 55
COc1cc2c(-c3ccc(O)cc3)nc3c(c(C)nn3-c3ccccc3)c2cc1OC	Peg3 promoter 77 (no result: Mdm2-MdmX inh)
C[C@H]1CCCCO[C@H](CN(C)C(=O)C2CCCCC2)[C@@H](C)CN([C@@H](C)CO)C(=O)c2cc(NS(=O)(=O)c3ccc(Cl)cc3)ccc2O1	none (no result: KKLEB cytotox, CF NFkB inh, Mdm2-MdmX inh, HSP90 refold inh, Peg3 promoter)
NC(COCc1ccccc1)c1csc(Nc2nccc(C(F)(F)F)n2)n1 (configuration not stated)	none (no result: Mdm2-MdmX inh, HSP90 refold inh)
C[C@H](CO)N1C[C@H](C)[C@H](CN(C)Cc2cccc(F)c2)Oc2ncc(C#C[C@@H](C)O)cc2C1=O	none (no result: KKLEB cytotox, CF NFkB inh, Mdm2-MdmX inh, HSP90 refold inh, Peg3 promoter)
COc1cc(-c2nn3c(-c4ccccc4)nnc3s2)cc(OC)c1OC	none (no result: LGR2 inh)
CCc1cc2c(COC(=O)c3cc(S(=O)(=O)N4CCOCC4)ccc3F)cc(=O)oc2cc1O	LGR2 inh 59 (no result: HSP90 refold inh)
N#CNC(=Nc1cccc(F)c1)SCc1ccccc1F	Peg3 promoter 74
C[C@@H]1CN([C@@H](C)CO)C(=O)CCCn2cc(nn2)CO[C@H]1CN(C)Cc1cccc(O)c1	none (no result: KKLEB cytotox, CF NFkB inh, Mdm2-MdmX inh, HSP90 refold inh, Peg3 promoter)
N#Cc1ccc(-c2ccc(C3[C@@H]4CN(C(=O)C5CCC5)C[C@H]3N4)cc2)cc1 (some centres not stated)	LGR2 inh 70! (no result: KKLEB cytotox, CF NFkB inh, Mdm2-MdmX inh, HSP90 refold inh, Peg3 promoter)
Cc1ccc(S(=O)(=O)N(C)C[C@@H]2Oc3c(NC(=O)c4ccncc4)cccc3C(=O)N([C@@H](C)CO)C[C@H]2C)cc1	none (no result: KKLEB cytotox, CF NFkB inh, Mdm2-MdmX inh, HSP90 refold inh, Peg3 promoter)
CCCc1nnc(NC(=O)c2cccc(OC)c2)s1	none
O=C1/C(=N\S(=O)(=O)c2cccs2)C([n+]2ccccc2)=C([O-])c2ccccc21	CF NFkB inh 68, LGR2 inh inconclusive
NS(=O)(=O)c1ccc(NC2=CC(=O)C(=O)c3ccccc32)cc1	CF NFkB inh 94
